Screening data (PubChem)
SKBR3 24h inh – SK-BR-3 proliferation inhibitors, primary screen, cell-based, human, 24 h | SK-BR-3 viability, CellTiter-Glo ATP luminescence; active compounds read low | viability, % at 10 µM | 41,000 tested, 0.47% active;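 active means viability at or below the median of all test compounds minus 3 SD, in both replicates if run twice, cut at about 45% in these data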;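 further: 100% = median untreated cell wells and 0% = median positive control drug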
Htt clearance – clearance of mutant huntingtin inclusions, primary screen, imaging, HeLa Exon1htt(103Q)mCFP, confocal imaging; aggregate imaging; zero = plate's median compound well; 47,000 tested, 0.42% active; inhibition, % at 1.5 µM;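 active means inhibition of aggregate fluorescence above about 70%, also judged a hit by eye on the cell image, limit read from the data, passing the limit was not always enough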;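 further: cells exposed to compound for three days before fixation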
WNV protease inh – inhibitors of WNV NS2B-NS3 protease, primary screen, biochemical, fluorogenic substrate; fluorogenic substrate Ex360/Em465; active compounds read low; z-score (concentration not given with the values); 65,000 tested, 0.18% active; AID 577, 2007; in the data active means z-score below about -3
Target sequence (P06935 1371-1501 limits assumed): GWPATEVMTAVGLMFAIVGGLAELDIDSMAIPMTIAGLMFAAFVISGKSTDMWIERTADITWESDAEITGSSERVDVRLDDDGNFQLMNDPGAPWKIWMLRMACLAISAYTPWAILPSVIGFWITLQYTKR
Target sequence (P06935 1502-1679 limits assumed): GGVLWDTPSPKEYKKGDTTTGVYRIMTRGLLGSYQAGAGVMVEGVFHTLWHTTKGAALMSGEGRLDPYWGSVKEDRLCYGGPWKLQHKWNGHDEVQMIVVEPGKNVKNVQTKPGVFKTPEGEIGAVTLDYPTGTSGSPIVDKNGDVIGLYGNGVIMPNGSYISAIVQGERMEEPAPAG
Active calls of the source: *; . = no result given; ! = not confirmed by another sample. Sampled rows, rich in hits. Any-hit rate of the full collection: about 0.64%.

SMILES | SKBR3 24h inh | Htt clearance | WNV protease inh
O=C(CSc1nc2ccsc2c(=O)n1Cc1ccccc1)NCc1ccco1 | . | -1 | -0.64
Cc1cc2ncn(S(=O)(=O)N3CCOCC3)c2cc1C | 93 | 70* | 0.86
COc1ccc(N2CCN(C(=O)c3cn(C)c(=O)c4c3c3ccccc3n4C)CC2)cc1 | 80 | 23 | -3.8*
CN(C)CCCC1(c2ccc(F)cc2)OCc2cc(C#N)ccc21 (centres undefined) | 85 | . | 0.22
COCC(C)n1c(SCC(=O)NC(=O)Nc2ccc3c(c2)OCCO3)nc2ccccc2c1=O (centres undefined) | . | . | -0.0088
COc1ccc(C(=O)NCc2cccnc2)cc1Br | . | 4 | .
c1ccc2oc(CCc3nc4ccccc4o3)nc2c1 | 69 | . | 0.22
O=C(Nc1nc(=S)ss1)c1ccc(Cl)cc1Cl | . | -2 | .
CC1CCCC(NC(=O)c2cn(C)c3ccc(S(=O)(=O)N4CCCC4)cc3c2=O)C1C (centres undefined) | 69 | . | 2.1
COc1ccc(C(C(=O)OC(C)CN(C)C)c2ccccc2)cc1 (centres undefined) | . | -10 | 0.08
Cc1ccc(Cn2c(NCCc3ccccc3)nc3c2c(=O)n(C)c(=O)n3C)cc1 | 87 | 71* | 0.91
Cn1c(=O)c(C(=O)c2ccccc2)nc2ccccc21 | 104 | 77* | 1.4
O=C(c1ccco1)N1CCCN(C(=O)c2ccco2)CC1 | . | . | 1.3
c1ccc2sc(N3CN(CCN4CCOCC4)CN(c4nc5ccccc5s4)C3)nc2c1 | 94 | . | -0.51
CC(C)C(C)NC(=O)CSc1nc2scc(-c3ccco3)c2c(=O)n1-c1ccccc1 (centres undefined) | . | -25 | .
CCOC(=O)c1ccc(NS(=O)(=O)c2cnc[nH]2)cc1 | . | . | -1.3
Cc1cc(C)c(C)c(/C=C(/C#N)C(N)=S)c1C | . | 77* | .
Cn1nnc2cc(C(=O)N3CCN(c4ccccc4)CC3)ccc21 | 92 | 80* | -0.92
CCOC(=O)c1c(C)n(C)c2ccc(O)c(CN3CCCCC3)c12 | 78 | -12 | -0.55
COc1ccc(-c2nc3c(=O)n(C)c(=O)[nH]c3n2CCc2ccccc2)cc1 | 74 | . | -3.5*
COc1ccc(-c2nc(-c3cccs3)c(-c3cccs3)[nH]2)cc1O | 94 | 11 | -1.1
COc1cc2c(=O)n(Cc3ccco3)c(=O)n(CC(=O)c3cccc(Br)c3)c2cc1OC | 42* | . | -1.2
Cc1ccc(C(=O)N2CCN(c3ccccc3)CC2)cc1C | 89 | . | -0.42
O=C(Nc1ccccc1)N(C1=NCCC1)c1ccc(OC(F)F)cc1 | 71 | . | -0.62
CCc1nnc(NC(=O)c2ccncc2)s1 | 75 | . | -1
SMILES | SKBR3 24h inh | Htt clearance | WNV protease inh
Nc1ccc(Oc2ccc3nc(-c4ccccc4)c(-c4ccc([N+](=O)[O-])cc4)nc3c2)cc1 | . | 21 | .
Cc1cc(C)n(-c2nc3ccccc3c(=O)n2OCc2ccc(F)cc2)n1 | 40* | 46 | -0.5
Cc1ccc(NC(=O)CC2S/C(=N/c3nccs3)N(C)C2=O)c(C)c1 (centres undefined) | . | -4 | .
CC(=O)Nc1ccc(S(=O)(=O)N2CCN(c3nc(NC4CCCC4)c4ccccc4n3)CC2)cc1 | 41* | . | -0.11
O=C(CCN1C(=O)C2C3C=CC(C3)C2C1=O)NCCN1CCCc2ccccc21 (centres undefined) | 30* | . | 1.4
COC(=O)c1cc(C(=O)OC)cc(N2C(=O)CC(Sc3nc(C)cc(C)n3)C2=O)c1 (centres undefined) | 114 | -22 | 0.56
CCCCCCOC(=O)C(C#N)c1nc2ccccc2nc1N1CCCCC1 (centres undefined) | 97 | 6 | 0.09
CCN1c2ccccc2NC2C1C(C(C)=O)C(=O)N2c1ccc(Cl)cc1 (centres undefined) | 67 | -14 | 1.4
Cc1c(C(=O)N2CCN(c3ccccc3)CC2)sc2ncnc(N3CCN(c4ccccc4)CC3)c12 | . | . | 0.46
CCOCCCNC(=O)C(NC(=O)CC1NC(=O)NC1=O)c1ccc(Cl)cc1 (centres undefined) | 44* | 8 | -1
CCC1CCCCN1C(=O)CSc1nnc(-c2c[nH]c3ccccc23)o1 (centres undefined) | 84 | 1 | 0.83
CCOC(=O)N1CCC(c2cc(=O)n3[nH]c(-c4ccccc4)cc3n2)CC1 | . | . | 1
CC(C)C[C@H](NC(=O)NC(C)C)C(=O)O | 81 | -4 | 0.86
COc1ccc(N(CC(=O)N2CCc3ccccc3C2)S(=O)(=O)c2c(C)nn(C)c2C)cc1 | . | 20 | 1.2
CCN1c2ccccc2NC2N=C(OC)C(c3ccccc3)C21 (centres undefined) | 36* | -4 | -0.39
N#C/C(=C(/O)CN1CCOCC1)c1nc2ccccc2s1 | 81 | 77* | 0.08
Cc1cc(C)n(-c2nc3ccccc3c(=O)n2OCc2ccc(Cl)cc2)n1 | . | -23 | .
C=CCn1c(=O)/c(=C/c2ccc(O)cc2)s/c1=C(/C#N)c1nnc2n1CCCCC2 | . | . | -0.94
O=C(COC(=O)Cc1ccsc1)NC1CCCCCC1 | 96 | 74* | 0.79
O=C(COc1cccc2ccccc12)N1c2ccccc2CCc2ccccc21 | . | -11 | .
COc1ccc(C2CC(C(F)(F)F)n3ncc(C(=O)NCc4cccnc4)c3N2)cc1OC (centres undefined) | 60 | -45 | 0.86
CN(C)CCCN1c2ccccc2CCc2ccc(Cl)cc21 | 93 | . | 0.16
COC(=O)c1cc(C(=O)OC)cc(N2C(=O)CC(NNC(=O)c3ccccc3Br)C2=O)c1 (centres undefined) | . | 85* | .
CC(=O)Nc1ccc(S(=O)(=O)N2CCN(c3cc(C)nc4ccccc34)CC2)cc1 | . | 20 | -0.69
COc1cc(OC)cc(C(=O)NCc2cccnc2)c1 | . | 75* | 2.2
SMILES | SKBR3 24h inh | Htt clearance | WNV protease inh
COc1ccc(S(=O)(=O)Nc2ccccn2)cc1OC | 89 | -64 | 1.1
CCCCOCCCNC(=O)N[C@@H](CC(C)C)C(=O)O | 107 | 5 | -3.7*
COc1cccc(-c2nnc(SCC(=O)N(C(C)C)C(C)C)o2)c1 | 84 | . | -0.6
Cc1cc2ncn(S(=O)(=O)N3CCCCC3)c2cc1C | 90 | . | 0.73
Cc1ccc(S(=O)(=O)n2nc(OC(=O)c3cccs3)cc2N)cc1 | . | 64 | -6.4*
Cc1ccc(CNS(=O)(=O)NCc2ccccc2)cc1 | . | 16 | .
Cc1csc(SCC(=O)NC(=O)NCc2ccccc2)n1 | . | 78* | 0.12
COc1ccc2c3c(cccc13)NN=C2C | . | -16 | -4.5*
CCOC(=O)c1sc(NC(C)=O)c(C(=O)OCC)c1C | . | -36 | 1.9
CCOC(=O)C(C)Oc1cccc2c(=O)n(CC(=O)N3CCN(C(=O)OCC)CC3)ccc12 (centres undefined) | . | 41 | -0.06
CC1=CC(C)(C)Nc2ccc(OC(=O)c3cccnc3)cc21 | . | 6 | -0.06
CN(C)/C=C1\C(=O)Nc2ccccc21 | . | 26 | .
CC1CCCC(C)N1C(=O)COC(=O)c1ccc(O)cc1 (centres undefined) | . | 25 | .
C=CCn1c(COc2ccc(CC)cc2)nnc1SC/C(O)=C(\C#N)c1nc2ccccc2[nH]1 | 29* | . | 0.75
